Among the data in PubChem BioAssay (NCATS) are Potency and outcome values, retold here.

The structures appear in SMILES notation. Inconclusive results are not listed. Entries that show only a call come without a potency. Calls of active or inactive are those of the source. The call rests on the fitted dose curve.

A short description of the assay: Primary qHTS for inhibitors of MERS-S pseudo-typed particle cell entry (AID 1479149). Further: nearly all actives have a fitted effect of over 60% in size. Particulars: MERS-S pseudotyped particle entry, luciferase; series mostly up to 57.1 µM.
`C1CCN2C[C@@H]3C[C@@H](CN4CCCC[C@@H]34)[C@H]2C1`: the Potency entry was “inactive”.

As to `CCN(CC)CCOc1ccccc1C(=O)CCc1ccccc1`, the Potency result was “inactive”. For `Cc1c(-c2ccccc2)oc2c(C(=O)OCCN3CCCCC3)cccc2c1=O`, the Potency result was “inactive”.

For the compound `CN(C)CCN1C(=O)c2ccccc2N(C)c2ccccc21`, the Potency result is “inactive”. For `CCCCCCCCCCCCCCCCC(C(=O)O)C(O)(CC(=O)O)C(=O)O` (configuration not stated), the Potency entry is “inactive”.

With `C[C@@H](C1=C(CCN(C)C)Cc2ccccc21)c1ccccn1`, the Potency entry is “inactive”. Turning to `CCOc1ccccc1O[C@H](c1ccccc1)[C@H]1CNCCO1`, the Potency result was “inactive”.

Consider `C=C1c2cccc(O)c2C(O)=C2C(=O)[C@]3(O)C(O)=C(C(N)=O)C(=O)[C@@H](N(C)C)[C@@H]3[C@@H](O)[C@H]12`, for which the Potency result is “inactive”. Take `CCOCCn1c(N2CCCN(C)CC2)nc2ccccc21`: the Potency entry was “inactive”.

In the case of `CN(C)CCN(Cc1ccccc1)c1ccccn1`, the Potency result is “inactive”. In the case of `OC(CCN1CCCCC1)(c1ccccc1)c1ccccc1`, the Potency result is “inactive”. `COc1cc(NS(=O)(=O)c2ccc(N)cc2)ncn1`: the Potency entry was “inactive”. Take `C[C@@H]1CCC[C@H](C)N1CCCC(O)(c1ccccc1)c1ccccn1` (some centres not stated): the Potency entry is “inactive”.

Turning to `CCN[C@@H]1C[C@H](N)[C@@H](OC2OC(CN)=CCC2N)[C@H](O)[C@H]1O[C@H]1OC[C@](C)(O)[C@H](NC)[C@H]1O` (some centres not stated), the outcome is “inactive [at 0.573 µM]”.

Consider `COc1ccc(C(Cl)=C(c2ccc(OC)cc2)c2ccc(OC)cc2)cc1`, for which the Potency result is “inactive”. On to `CN(C)CCC(c1ccccc1)c1ccccn1` (configuration not stated), for which the Potency entry was “inactive”.

In the case of `CC1CC(=O)NN=C1c1ccc(NCC(C)(C)NCC(O)COc2cc(Cl)ccc2C#N)cc1` (configuration not stated), the Potency result was “inactive”.
